Data: PubChem BioAssay (NCATS)
Records with an inconclusive call do not appear. Where a call stands in place of a potency, no number is given. The source made the active and inactive calls. The call rests on the fitted dose curve; in most records, active means well fitted inhibition curve with a large enough effect; inconclusive means small, poorly fitted or top-dose-only effect; inactive means flat fitted curve, though single readings scatter.

The compounds below were run on Zika virus NS2B-NS3 protease (assay: Primary screen GU AMC qHTS for Zika virus inhibitors (AID 1347154; further: nearly all actives have a fitted effect of over 70% in size)). Conditions: Zika NS2B-NS3 unlinked protease, AMC fluorogenic substrate; series mostly up to 54.1 µM.
Method in brief: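 Fluorogenic AMC-substrate cleavage by noncovalent NS2B-NS3 protease complex (25 nM, pH 8.0 Tris buffer with Tween 20) followed for 15 minutes at room temperature (~20% conversion). Percent inhibition from ex340/em450 signal change, fitted by 4-parameter Hill equation.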
For `CCN(CC)CCN`, the Potency was “inactive”.
`CC(NC(CCc1ccccc1)C(=O)O)C(=O)N1C(=O)N(C)CC1C(=O)O` (stereo not given) was tested, and the Potency was “inactive”.
In the case of `COc1ccc2c(c1)CCCC2=O`, the Potency is reported as “inactive”.
For `O=C(O)CCC(=O)OC[C@@H](NC(=O)C(Cl)Cl)[C@H](O)c1ccc([N+](=O)[O-])cc1`, the Potency was “inactive”.
For `CC1CC(=O)NN=C1c1ccc(NCC(C)(C)NCC(O)COc2cc(Cl)ccc2C#N)cc1` (stereo not given), the Potency was “inactive”.
In the case of `O=C(Nc1ccc(Cl)cc1)Nc1ccc(Cl)c(Cl)c1`, the Potency is reported as “inactive”.
In the case of `Cc1cccc(N(C)C(=S)Oc2ccc3c(c2)C2CCC3C2)c1` (stereo not given), the Potency is reported as “inactive”.
With `CC(=O)N(c1onc(C)c1C)S(=O)(=O)c1ccc(N)cc1` the Potency was “inactive”.
With `Oc1cccc2[nH]ccc12` the Potency was “inactive”.
For `CCCCCOc1ccc(C2SC(=O)NC2=O)cc1OCC` (stereo not given), the Potency was “inactive”.
`CCCc1c2oc(C(=O)O)cc(=O)c2cc2c(=O)cc(C(=O)O)n(CC)c12` was tested, and the Potency was “inactive”.
With `CC(=O)OC[C@H]1O[C@@H](OC(C)=O)[C@H](OC(C)=O)[C@@H]1OC(C)=O` the Potency was “inactive”.
In the case of `OCCCc1ccccc1`, the Potency is reported as “inactive”.
With `OCCOCCN1CCN(C(c2ccccc2)c2ccc(Cl)cc2)CC1` (stereo not given) the Potency was “inactive”.
With `O=C1Nc2cc(Cl)ccc2Oc2ccccc21` the Potency was “inactive”.
In the case of `C1N2CN3CN1CN(C2)C3`, the Potency is reported as “inactive”.
For `CC(C)=CCC/C(C)=C/CC/C(C)=C/CCC(=O)OC/C=C(\C)CCC=C(C)C`, the Potency was “inactive”.
For `CCOC(=O)c1cc(=O)c2c(OCC(COc3cccc4oc(C(=O)OCC)cc(=O)c34)OC(=O)[C@@H](N)CCCCN)cccc2o1`, the Potency was “inactive”.
With `O=C(C1CCCCC1)N1CC(=O)N2CCCc3ccccc3C2C1` (stereo not given) the Potency was “inactive”.
With `CCC(CN)=C(c1ccccc1)c1ccccc1` the Potency was “inactive”.
